PubChem BioAssay
Results with a measured potency or affinity are listed apart. Active and inactive are the calls of the source. No cut-off is given here; in the data, nearly all actives have IC50 up to about 0.91 µM.

Biological target: Calcium-dependent protein kinase 4 (Plasmodium falciparum (isolate 3D7)) (UniProt Q8IBS5)
Test: PfCDPK4 kinase inhibitors, biochemical, TCAMS library (AID 1159588)
Details: recombinant PfCDPK4, Kinase-Glo ATP depletion luminescence

Chain of Calcium-dependent protein kinase 4 (Plasmodium falciparum (isolate 3D7)) (Q8IBS5 whole entry, looked up): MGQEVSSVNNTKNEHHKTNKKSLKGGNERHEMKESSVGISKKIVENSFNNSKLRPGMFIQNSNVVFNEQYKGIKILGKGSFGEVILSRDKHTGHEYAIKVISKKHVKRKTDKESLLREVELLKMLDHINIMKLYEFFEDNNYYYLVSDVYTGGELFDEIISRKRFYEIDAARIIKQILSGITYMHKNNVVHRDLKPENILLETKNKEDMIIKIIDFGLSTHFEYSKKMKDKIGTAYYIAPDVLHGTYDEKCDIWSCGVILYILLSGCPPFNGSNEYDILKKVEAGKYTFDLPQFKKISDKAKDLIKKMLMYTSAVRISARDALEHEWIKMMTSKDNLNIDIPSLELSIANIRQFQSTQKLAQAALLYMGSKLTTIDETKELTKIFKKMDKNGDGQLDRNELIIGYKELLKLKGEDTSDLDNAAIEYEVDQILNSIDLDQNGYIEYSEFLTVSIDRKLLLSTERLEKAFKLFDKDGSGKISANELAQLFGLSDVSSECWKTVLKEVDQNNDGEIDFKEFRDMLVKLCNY

outcome, inactive:
CN1CCN(CCCN(Cc2ccc(-c3cccc(CNCc4ccc5c(c4)OCO5)c3)cc2)C(=O)NC2CCCCC2)CC1
Cc1[nH]c(C)c(-c2ccc(CCc3ccc(F)cc3F)cc2)c(=O)c1Cl
Cc1cc(OCCCN2CCC(NS(=O)(=O)c3cccc(Br)c3)CC2)c2ccccc2n1
CC(C)NCc1ccc(-c2cccc(NC(=O)c3cccc(C#N)c3)c2)cc1
CC(C)C[C@H](NC(=O)c1cc2ccccc2s1)C(=O)N[C@H]1CCN(Cc2ccc(OCCN3CCNCC3)c3ccccc23)C1
COc1ccc(OCCCCON2C(N)=NC(N)=NC2(C)C)cc1
Cc1ccc(C(=O)Nc2ccc(Cl)c(N3CCN(CCc4ccccc4)CC3)c2)cc1
Cc1ccc(C(C(=O)Nc2ccc(N3CCNCC3)c(Cl)c2)c2ccccc2)cc1 (stereo not given)
COc1cc(CNCCCCCCNCc2cc(OC)cc3ccccc23)c2ccccc2c1
COc1cc(C(=O)N2CC[C@@H](CCN3CCC4(CC3)CN(S(C)(=O)=O)c3ccccc34)C[C@H]2Cc2ccc(Cl)c(Cl)c2)cc(OC)c1OC
Cc1ccc2c(NN=CC=Cc3ccccc3)cc(C)nc2c1
OCCN1CCN(Cc2ccc(-c3ccc(-c4nc5ccc(C(F)(F)F)cc5[nH]4)s3)cc2)CC1
NC1=NC2(CCCCC2)N(OCCCOc2cccc3ccccc23)C(N)=N1
Cc1cccc2[nH]c(-c3cccc(-c4ccc(NC(=O)Cc5ccon5)cc4)c3)nc12
COc1ccc2nccc([C@@H](O)CN3CCC(NC(=O)c4cc5ccccc5[nH]4)CC3)c2c1
O=C(NCCc1ccc(Cl)c(Cl)c1)C1CCCN(C(=O)c2ccc(O)c(-c3ccc(Cl)c(Cl)c3)c2)C1 (stereo not given)
CCCc1cc(Cc2cnc(N)nc2N)cc(CCC)c1OCCCCCC(=O)OCC
CCCCc1ccc(-c2ccc(-c3c(C)[nH]c(C)c(Br)c3=O)cn2)cc1
Cc1cc(NN=Cc2ccccn2)c2cc(C(F)(F)F)ccc2n1
O=C(Nc1ccsc1)Nc1cccc(-c2cccc(-c3nc4ccc(C(F)(F)F)cc4[nH]3)c2)c1
COc1cc(NC(=O)C(c2ccc(Cl)cc2)C(C)C)cc(OC)c1 (stereo not given)
CC(C)(C)C1CC(=O)C[C@@H]2C(=O)N(c3ccc(Br)cc3)C(=O)[C@H]12 (stereo not given in full)
COc1ccc(O)c(C(=O)c2cc(C(=O)NC3CCCCC3)c(=O)n(C3CCCCC3)c2)c1
COc1ccccc1NC(=O)Nc1ccc(-c2ccc(-c3nc4c(C)cccc4[nH]3)s2)cc1
COc1cc2c(C3CCN(CC4CCC(NC(=O)/C=C/c5ccc(Cl)c(Cl)c5)CC4)CC3)c[nH]c2cn1 (stereo not given)
COCC(C)n1c(SCC(=O)Nc2cc(C(F)(F)F)ccc2Cl)nc2ccccc2c1=O (stereo not given)
COc1ccc(-n2cc(CNCCCn3ccnc3)c(-c3cccc(F)c3)n2)cc1
COc1cc(Cc2cnc(N)nc2N)cc(OCCCCC2SC(=O)NC2=O)c1OC (stereo not given)
COc1ccc2nccc([C@@H](O)CN3CCC(NCc4nc5cc(F)ccc5o4)CC3)c2c1
N=C(N)c1cc(Br)cc(NC(=O)Nc2cc(Br)cc(C(=N)N)c2)c1
CS(=O)(=O)c1ccc(CNCc2ccc(-c3cccc(-c4nc5ccc(F)cc5[nH]4)c3)cc2)cc1
CC(C)(C)c1ccc(NC(=O)c2cccc(CN3CCN(Cc4cccc(O)c4)CC3)c2)cc1
COc1cc(C(=O)NC2CCN(Cc3ccccc3)CC2)ccc1-c1cc2cc(Cl)c(Cl)cc2[nH]1
COc1cc(NC(=O)c2sc(-c3ccc(Cl)cc3)cc2NC(=O)CN2CCCC2)ccc1OCCN1CCCC1
O=[N+]([O-])c1ccc(Nc2nc(NN=Cc3ccc(-c4ccc([N+](=O)[O-])cc4)o3)nc(Nc3ccccc3)n2)cc1
CN1CCN(CCCN(Cc2ccc(-c3cccc(CNC4CCCC4)c3)cc2)C(=O)/C=C/c2ccccc2)CC1
CC(C)(C)c1ccc(CN2CCCCC(NC(=O)c3cc(-c4cccc(Cl)c4)cs3)C2)cc1 (stereo not given)
O=C(NCc1cccc(F)c1)Nc1cccc(-c2ccc(-c3nc4ccc(F)cc4[nH]3)cc2)c1
CCCCCC(=O)N1CCOC(CCN2CCc3c(c4ccccc4n3C)C2)(c2ccc(Cl)c(Cl)c2)C1 (stereo not given)
CC(=O)Oc1c(C2CCN(CCCCNC(=O)c3ccc(NC(=O)c4ccc(Cl)cc4)cc3)CC2)ccc2ccccc12
